{
  "source": "PubChem BioAssay AID1159580",
  "about": "(chemical genetic matrix, 2015)",
  "assay": "chemical genetic growth profiling, strain panel (AID 1159580);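 further: tested at 20 µM; growth read once vehicle control cultures reached saturation at 30 °C; 1 = growth at the plate median or of vehicle wells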",
  "conditions": "growth OD",
  "key": {"[1]": {"conditions": "S. cerevisiae deletion strains, locus YAL013W, strain DEP1, stronger effect = lower value"}, "[2]": {"conditions": "S. cerevisiae deletion strains, locus YBR229C, strain ROT2, stronger effect = lower value"}, "[3]": {"conditions": "S. cerevisiae deletion strains, locus YDL101C, strain DUN1, stronger effect = lower value"}, "[4]": {"conditions": "S. cerevisiae deletion strains, locus YDL134C, strain PPH21, stronger effect = lower value"}, "[5]": {"conditions": "S. cerevisiae deletion strains, locus YDR150W, strain NUM1, stronger effect = lower value"}, "[6]": {"conditions": "S. cerevisiae deletion strains, locus YEL061C, strain CIN8, stronger effect = lower value"}, "[7]": {"conditions": "S. cerevisiae deletion strains, locus YGR078C, strain PAC10, stronger effect = lower value"}, "[8]": {"conditions": "S. cerevisiae deletion strains, locus YHR030C, strain SLT2, stronger effect = lower value"}, "[9]": {"conditions": "S. cerevisiae deletion strains, locus YHR087W, strain rtc3, stronger effect = lower value"}, "[10]": {"conditions": "S. cerevisiae deletion strains, locus YJR043C, strain POL32, stronger effect = lower value"}, "[11]": {"conditions": "S. cerevisiae deletion strains, locus YJR075W, strain HOC1, stronger effect = lower value"}, "[12]": {"conditions": "S. cerevisiae deletion strains, locus YKL190W, strain CNB1, stronger effect = lower value"}, "[13]": {"conditions": "S. cerevisiae deletion strains, locus YLR039C, strain RIC1, stronger effect = lower value"}, "[14]": {"conditions": "S. cerevisiae deletion strains, locus YLR058C, strain SHM2 (second series), stronger effect = lower value"}, "[15]": {"conditions": "S. cerevisiae deletion strains, locus YLR085C, strain ARP6, stronger effect = lower value"}, "[16]": {"conditions": "S. cerevisiae deletion strains, locus YLR262C, strain YPT6, stronger effect = lower value"}, "[17]": {"conditions": "S. cerevisiae deletion strains, locus YML094W, strain GIM5, stronger effect = lower value"}, "[18]": {"conditions": "S. cerevisiae deletion strains, locus YMR219W, strain ESC1, stronger effect = lower value"}, "[19]": {"conditions": "S. cerevisiae deletion strains, locus YMR307W, strain GAS1, stronger effect = lower value"}, "[20]": {"conditions": "S. cerevisiae deletion strains, locus YNL128W, strain TEP1, stronger effect = lower value"}, "[21]": {"conditions": "S. cerevisiae deletion strains, locus YNL153C, strain GIM3, stronger effect = lower value"}, "[22]": {"conditions": "S. cerevisiae deletion strains, locus YNL298W, strain CLA4 (second series), stronger effect = lower value"}, "[23]": {"conditions": "S. cerevisiae deletion strains, locus YNL322C, strain KRE1, stronger effect = lower value"}, "[24]": {"conditions": "S. cerevisiae deletion strains, locus YNR030W, strain Alg12, stronger effect = lower value"}, "[25]": {"conditions": "S. cerevisiae deletion strains, locus YPL055C, strain LGE1, stronger effect = lower value"}, "[26]": {"conditions": "S. cerevisiae deletion strains, locus YPR135W, strain CTF4, stronger effect = lower value"}, "[27]": {"conditions": "S. cerevisiae deletion strains, locus YPL241C, strain CIN2, stronger effect = lower value"}},
  "note": "Hit rate of the full screen: of about 5,500 compounds, about 2,000 (36%) were called active. Another 18% or so got no clear call; they are omitted. The list shows a part of the results. A number with no mark means an inactive call. No stated cut-off is given here; in the data, active means normalized growth mostly below about 0.91 (no sharp cut-off); inconclusive means no clear call, values can overlap the other calls; inactive means mostly above about 0.92.",
  "data": [
    {"compound": "CC1=NN(c2cccc(S(N)(=O)=O)c2)C(=O)C1", "values": [
      {"measurement": "normalized growth", "setting": "[1]", "result": 1.01},
      {"measurement": "normalized growth", "setting": "[2]", "result": 1},
      {"measurement": "normalized growth", "setting": "[3]", "result": 1.03},
      {"measurement": "normalized growth", "setting": "[4]", "result": 0.978},
      {"measurement": "normalized growth", "setting": "[5]", "result": 0.985},
      {"measurement": "normalized growth", "setting": "[6]", "result": 1},
      {"measurement": "normalized growth", "setting": "[7]", "result": 1},
      {"measurement": "normalized growth", "setting": "[8]", "result": 1.04},
      {"measurement": "normalized growth", "setting": "[9]", "result": 1.01},
      {"measurement": "normalized growth", "setting": "[10]", "result": 0.999},
      {"measurement": "normalized growth", "setting": "[11]", "result": 1.03},
      {"measurement": "normalized growth", "setting": "[12]", "result": 0.985},
      {"measurement": "normalized growth", "setting": "[13]", "result": 0.975},
      {"measurement": "normalized growth", "setting": "[14]", "result": 0.998},
      {"measurement": "normalized growth", "setting": "[15]", "result": 1.04},
      {"measurement": "normalized growth", "setting": "[16]", "result": 0.952},
      {"measurement": "normalized growth", "setting": "[17]", "result": 1.12},
      {"measurement": "normalized growth", "setting": "[18]", "result": 1.01},
      {"measurement": "normalized growth", "setting": "S. cerevisiae deletion strains, locus YMR263W, strain SAP30, stronger effect = lower value", "result": 0.994},
      {"measurement": "normalized growth", "setting": "[19]", "result": 1.04},
      {"measurement": "normalized growth", "setting": "[20]", "result": 0.977},
      {"measurement": "normalized growth", "setting": "[21]", "result": 1.01},
      {"measurement": "normalized growth", "setting": "[22]", "result": 1.01},
      {"measurement": "normalized growth", "setting": "[23]", "result": 1.01},
      {"measurement": "normalized growth", "setting": "[24]", "result": 0.999},
      {"measurement": "normalized growth", "setting": "[25]", "result": 1.03},
      {"measurement": "normalized growth", "setting": "[26]", "result": 1.08}
    ]},
    {"compound": "CC(C)(C)C1=NN(c2ccccc2)C(=O)C1", "values": [
      {"measurement": "normalized growth", "setting": "[1]", "result": 0.973},
      {"measurement": "normalized growth", "setting": "[2]", "result": 0.959},
      {"measurement": "normalized growth", "setting": "S. cerevisiae deletion strains, locus YCL061C, strain MRC1, stronger effect = lower value", "result": 0.966},
      {"measurement": "normalized growth", "setting": "[3]", "result": 0.983},
      {"measurement": "normalized growth", "setting": "[4]", "result": 0.975},
      {"measurement": "normalized growth", "setting": "[5]", "result": 0.952},
      {"measurement": "normalized growth", "setting": "[6]", "result": 0.994},
      {"measurement": "normalized growth", "setting": "[7]", "result": 0.956},
      {"measurement": "normalized growth", "setting": "[8]", "result": 0.863},
      {"measurement": "normalized growth", "setting": "[9]", "result": 1},
      {"measurement": "normalized growth", "setting": "[10]", "result": 1.01},
      {"measurement": "normalized growth", "setting": "[11]", "result": 0.939},
      {"measurement": "normalized growth", "setting": "[12]", "result": 0.956},
      {"measurement": "normalized growth", "setting": "[13]", "result": "0.666 (active)"},
      {"measurement": "normalized growth", "setting": "[14]", "result": 0.972},
      {"measurement": "normalized growth", "setting": "[15]", "result": "0.637 (active)"},
      {"measurement": "normalized growth", "setting": "[16]", "result": "0.707 (active)"},
      {"measurement": "normalized growth", "setting": "[17]", "result": 0.984},
      {"measurement": "normalized growth", "setting": "[18]", "result": 0.966},
      {"measurement": "normalized growth", "setting": "[19]", "result": 0.803},
      {"measurement": "normalized growth", "setting": "[21]", "result": 0.981},
      {"measurement": "normalized growth", "setting": "[22]", "result": 0.929},
      {"measurement": "normalized growth", "setting": "[23]", "result": 0.981},
      {"measurement": "normalized growth", "setting": "[24]", "result": 0.888},
      {"measurement": "normalized growth", "setting": "S. cerevisiae deletion strains, locus YOL006C, strain TOP1, stronger effect = lower value", "result": 0.808},
      {"measurement": "normalized growth", "setting": "[25]", "result": 1.03},
      {"measurement": "normalized growth", "setting": "[27]", "result": 0.89},
      {"measurement": "normalized growth", "setting": "[26]", "result": 0.656},
      {"measurement": "normalized growth", "setting": "S. cerevisiae strains, strain wild type, stronger effect = lower value", "result": "0.884 (active)"}
    ]},
    {"compound": "Cc1ccc(=O)n(-c2ccccc2)c1", "values": [
      {"measurement": "normalized growth", "setting": "[1]", "result": 1},
      {"measurement": "normalized growth", "setting": "S. cerevisiae deletion strains, locus YAL040C, strain CLN3, stronger effect = lower value", "result": 1.01},
      {"measurement": "normalized growth", "setting": "S. cerevisiae deletion strains, locus YCL061C, strain MRC1 (second series), stronger effect = lower value", "result": 1},
      {"measurement": "normalized growth", "setting": "S. cerevisiae deletion strains, locus YDR363W, strain ESC2, stronger effect = lower value", "result": 1},
      {"measurement": "normalized growth", "setting": "S. cerevisiae deletion strains, locus YER002W, strain NOP16, stronger effect = lower value", "result": 0.975},
      {"measurement": "normalized growth", "setting": "[7]", "result": 1.02},
      {"measurement": "normalized growth", "setting": "[20]", "result": 0.991},
      {"measurement": "normalized growth", "setting": "S. cerevisiae deletion strains, locus YNL175C, strain NOP13, stronger effect = lower value", "result": 1},
      {"measurement": "normalized growth", "setting": "S. cerevisiae deletion strains, locus YNL197C, strain WHI3, stronger effect = lower value", "result": 1.01},
      {"measurement": "normalized growth", "setting": "S. cerevisiae deletion strains, locus YNL224C, strain SQS1, stronger effect = lower value", "result": 1.01},
      {"measurement": "normalized growth", "setting": "[23]", "result": 0.998},
      {"measurement": "normalized growth", "setting": "S. cerevisiae deletion strains, locus YOR083W, strain WHI5 (second series), stronger effect = lower value", "result": 1.01},
      {"measurement": "normalized growth", "setting": "[25]", "result": 1.02},
      {"measurement": "normalized growth", "setting": "[27]", "result": 1}
    ]}
  ]
}
